Holding throughout (experiment): DAPPL (digital affinity profiling via proximity ligation, sequencing); 10 mM Tris-HCl pH 7.5, 50 mM NaCl, 1 mM DTT, 4% glycerol, room temperature, 30 min; GST-TFs on glutathione beads, 16-mer random dsDNA library, 0.1% formaldehyde crosslink after washing; high values mean tight binding
Assay [1] has as its target T1, FEV (Homo sapiens, UniProt Q99581 1-238).
T1 sequence: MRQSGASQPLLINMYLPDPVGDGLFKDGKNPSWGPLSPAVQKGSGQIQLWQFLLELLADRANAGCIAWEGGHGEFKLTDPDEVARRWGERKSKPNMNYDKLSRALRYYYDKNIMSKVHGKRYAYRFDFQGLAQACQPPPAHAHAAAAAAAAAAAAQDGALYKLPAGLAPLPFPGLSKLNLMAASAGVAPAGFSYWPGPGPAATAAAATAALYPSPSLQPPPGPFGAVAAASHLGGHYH
The note with it: protein: recombinant; tags: N-terminal GST; dsDNA, one strand shown. An outline of the steps:
(§1)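 Human transcription factors fused to GST were expressed in yeast, captured on glutathione beads, given DNA barcodes and pooled with a GST-only negative control. Pools were incubated with 200 nmole of a 16-mer random double-stranded DNA library in Tris/NaCl/DTT/glycerol buffer at room temperature for 30 min. They were then washed, crosslinked with 0.1% formaldehyde, proximity-ligated (BsaI/T4 ligase, 1 h, 37 °C), PCR-amplified and sequenced on an Illumina NextSeq500. Binding signal is each 6-mer's read frequency for a factor divided by its frequency for the GST control.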

Assay [2] deals with ETV5 (Homo sapiens, UniProt P41161 1-510). The note with it: protein: recombinant; tags: N-terminal GST; dsDNA, one strand shown. The method in brief:
as §1

For assay [3], the target named is HSF1 (Homo sapiens, UniProt Q00613 1-529). The note with it: protein: recombinant; tags: N-terminal GST; chain copies: 3; dsDNA, one strand shown. The method in brief: as §1
Sequence of HSF1 (Q00613 whole entry): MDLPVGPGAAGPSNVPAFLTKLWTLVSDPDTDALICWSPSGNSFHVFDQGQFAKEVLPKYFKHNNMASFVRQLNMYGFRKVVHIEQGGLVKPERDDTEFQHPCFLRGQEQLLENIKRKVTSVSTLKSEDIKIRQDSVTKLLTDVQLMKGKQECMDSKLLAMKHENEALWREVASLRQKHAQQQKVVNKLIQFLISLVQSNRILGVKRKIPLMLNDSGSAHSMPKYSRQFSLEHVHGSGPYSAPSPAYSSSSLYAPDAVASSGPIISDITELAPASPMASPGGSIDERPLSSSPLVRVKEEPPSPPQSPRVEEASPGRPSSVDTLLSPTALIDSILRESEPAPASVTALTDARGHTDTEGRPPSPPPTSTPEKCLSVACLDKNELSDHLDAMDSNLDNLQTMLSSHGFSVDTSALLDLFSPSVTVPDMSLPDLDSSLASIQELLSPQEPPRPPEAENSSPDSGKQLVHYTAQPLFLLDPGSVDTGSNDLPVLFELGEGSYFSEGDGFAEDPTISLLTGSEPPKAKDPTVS
Assay [4] has as its target T2, SPIC (Homo sapiens, UniProt Q8N5J4 1-248).
T2 sequence: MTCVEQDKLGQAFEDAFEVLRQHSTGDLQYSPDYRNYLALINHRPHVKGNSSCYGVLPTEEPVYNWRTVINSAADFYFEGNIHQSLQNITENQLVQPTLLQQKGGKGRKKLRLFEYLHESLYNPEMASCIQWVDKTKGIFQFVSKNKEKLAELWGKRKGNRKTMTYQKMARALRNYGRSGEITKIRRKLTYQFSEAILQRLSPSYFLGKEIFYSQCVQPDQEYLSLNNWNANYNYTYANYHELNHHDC
The note with it: protein: recombinant; tags: N-terminal GST; dsDNA, one strand shown. The method in brief: as §1

The target in assay [5] is ELF4 (Homo sapiens, UniProt Q99607 1-663). The note with it: protein: recombinant; tags: N-terminal GST; dsDNA, one strand shown. The method in brief: as §1
Sequence of ELF4 (Q99607 whole entry): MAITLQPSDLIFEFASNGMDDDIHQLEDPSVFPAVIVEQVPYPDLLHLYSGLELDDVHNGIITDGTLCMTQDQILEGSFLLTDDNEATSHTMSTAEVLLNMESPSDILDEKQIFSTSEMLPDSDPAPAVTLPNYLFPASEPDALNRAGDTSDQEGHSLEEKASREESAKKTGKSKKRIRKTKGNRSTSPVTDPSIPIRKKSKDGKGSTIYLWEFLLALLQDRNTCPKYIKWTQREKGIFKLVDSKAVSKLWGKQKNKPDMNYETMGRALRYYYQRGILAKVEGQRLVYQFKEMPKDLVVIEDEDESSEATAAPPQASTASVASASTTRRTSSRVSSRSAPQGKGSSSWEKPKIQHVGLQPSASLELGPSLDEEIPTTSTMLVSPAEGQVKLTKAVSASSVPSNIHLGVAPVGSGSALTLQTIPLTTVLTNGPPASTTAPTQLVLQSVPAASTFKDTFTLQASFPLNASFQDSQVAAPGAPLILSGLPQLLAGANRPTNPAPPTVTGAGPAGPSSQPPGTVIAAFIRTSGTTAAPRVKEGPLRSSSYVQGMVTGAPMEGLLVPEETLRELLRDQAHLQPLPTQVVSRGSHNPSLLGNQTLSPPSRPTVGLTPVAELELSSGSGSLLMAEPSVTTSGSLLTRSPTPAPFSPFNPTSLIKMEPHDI
Assay [6] concerns the target T3, ELK4 (Homo sapiens, UniProt P28324-2 1-405).
T3 sequence: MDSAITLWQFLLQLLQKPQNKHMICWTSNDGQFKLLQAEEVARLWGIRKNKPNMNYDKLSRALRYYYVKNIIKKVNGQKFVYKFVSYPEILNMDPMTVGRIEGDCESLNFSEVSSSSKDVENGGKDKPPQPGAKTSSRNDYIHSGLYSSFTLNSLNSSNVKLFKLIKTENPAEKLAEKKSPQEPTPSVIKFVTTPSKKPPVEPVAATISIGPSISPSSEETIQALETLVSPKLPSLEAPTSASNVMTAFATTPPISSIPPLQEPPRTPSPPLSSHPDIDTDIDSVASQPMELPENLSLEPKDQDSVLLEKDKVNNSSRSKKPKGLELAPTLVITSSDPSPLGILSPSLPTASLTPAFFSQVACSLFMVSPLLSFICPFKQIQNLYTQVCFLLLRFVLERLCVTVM
The note with it: protein: recombinant; tags: N-terminal GST; dsDNA, one strand shown. The method in brief:
as §1

Assay [7] deals with T4, ETV2 (Homo sapiens, UniProt O00321 1-342).
T4 sequence: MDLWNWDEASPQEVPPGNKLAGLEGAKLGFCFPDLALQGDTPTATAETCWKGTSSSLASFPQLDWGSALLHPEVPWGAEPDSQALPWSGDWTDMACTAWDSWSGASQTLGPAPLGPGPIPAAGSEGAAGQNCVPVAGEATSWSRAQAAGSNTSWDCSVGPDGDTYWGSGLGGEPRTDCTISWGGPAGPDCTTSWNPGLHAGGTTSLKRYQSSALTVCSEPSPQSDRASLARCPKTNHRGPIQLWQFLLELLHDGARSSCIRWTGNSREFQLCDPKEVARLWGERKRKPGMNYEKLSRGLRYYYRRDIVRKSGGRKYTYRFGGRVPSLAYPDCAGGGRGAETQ
The note with it: protein: recombinant; tags: N-terminal GST; dsDNA, one strand shown. The method in brief: as §1

The target of assay [8] is T5, ELF3 (Homo sapiens, UniProt P78545 1-371).
T5 sequence: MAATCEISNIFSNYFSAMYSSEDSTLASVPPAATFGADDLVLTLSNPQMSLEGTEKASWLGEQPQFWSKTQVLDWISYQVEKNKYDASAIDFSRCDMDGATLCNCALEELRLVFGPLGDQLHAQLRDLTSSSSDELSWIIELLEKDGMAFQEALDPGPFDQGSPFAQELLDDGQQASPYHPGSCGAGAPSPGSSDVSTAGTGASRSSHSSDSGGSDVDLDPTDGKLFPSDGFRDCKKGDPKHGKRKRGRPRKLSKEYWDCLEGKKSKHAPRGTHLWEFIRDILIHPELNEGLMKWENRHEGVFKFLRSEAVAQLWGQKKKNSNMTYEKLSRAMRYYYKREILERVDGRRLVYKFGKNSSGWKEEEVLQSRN
The note with it: protein: recombinant; tags: N-terminal GST; dsDNA, one strand shown. An outline of the steps: as §1

The target in assay [9] is CRX (Homo sapiens, UniProt O43186 1-299). The note with it: protein: recombinant; tags: N-terminal GST; dsDNA, one strand shown. An outline of the steps: as §1
Sequence of CRX (O43186 whole entry): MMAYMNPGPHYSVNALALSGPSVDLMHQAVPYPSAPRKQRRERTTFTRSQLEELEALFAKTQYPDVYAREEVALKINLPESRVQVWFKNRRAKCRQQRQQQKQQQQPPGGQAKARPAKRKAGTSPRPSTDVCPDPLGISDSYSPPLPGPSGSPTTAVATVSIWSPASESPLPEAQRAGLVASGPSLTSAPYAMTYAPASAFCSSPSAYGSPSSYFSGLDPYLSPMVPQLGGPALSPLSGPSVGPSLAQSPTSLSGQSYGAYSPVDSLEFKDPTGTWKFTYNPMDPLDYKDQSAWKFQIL
Assay [10] deals with ETV1 (Homo sapiens, UniProt P50549 1-477). The note with it: protein: recombinant; tags: N-terminal GST; dsDNA, one strand shown. The method in brief:
as §1

Assay [11] concerns the target T6, ERF (Homo sapiens, UniProt P50548 1-548).
T6 sequence: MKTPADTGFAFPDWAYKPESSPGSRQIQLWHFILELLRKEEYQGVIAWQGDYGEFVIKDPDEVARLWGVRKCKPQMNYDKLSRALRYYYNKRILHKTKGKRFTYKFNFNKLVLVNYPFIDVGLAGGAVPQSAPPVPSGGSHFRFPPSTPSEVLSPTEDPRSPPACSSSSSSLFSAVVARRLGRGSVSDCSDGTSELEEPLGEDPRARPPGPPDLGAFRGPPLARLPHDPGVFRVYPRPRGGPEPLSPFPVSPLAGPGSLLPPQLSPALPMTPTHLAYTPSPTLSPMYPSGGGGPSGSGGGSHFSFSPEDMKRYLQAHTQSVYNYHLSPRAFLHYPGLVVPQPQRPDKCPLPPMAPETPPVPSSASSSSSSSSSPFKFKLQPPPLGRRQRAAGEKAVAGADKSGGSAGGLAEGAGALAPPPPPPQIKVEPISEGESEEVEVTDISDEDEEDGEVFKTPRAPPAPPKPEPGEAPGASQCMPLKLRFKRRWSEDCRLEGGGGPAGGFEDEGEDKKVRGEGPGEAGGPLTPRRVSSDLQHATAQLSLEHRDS
The note with it: protein: recombinant; tags: N-terminal GST; dsDNA, one strand shown. An outline of the steps:
as §1

The target of assay [12] is T7, ETV3L (Homo sapiens, UniProt Q6ZN32 1-361).
T7 sequence: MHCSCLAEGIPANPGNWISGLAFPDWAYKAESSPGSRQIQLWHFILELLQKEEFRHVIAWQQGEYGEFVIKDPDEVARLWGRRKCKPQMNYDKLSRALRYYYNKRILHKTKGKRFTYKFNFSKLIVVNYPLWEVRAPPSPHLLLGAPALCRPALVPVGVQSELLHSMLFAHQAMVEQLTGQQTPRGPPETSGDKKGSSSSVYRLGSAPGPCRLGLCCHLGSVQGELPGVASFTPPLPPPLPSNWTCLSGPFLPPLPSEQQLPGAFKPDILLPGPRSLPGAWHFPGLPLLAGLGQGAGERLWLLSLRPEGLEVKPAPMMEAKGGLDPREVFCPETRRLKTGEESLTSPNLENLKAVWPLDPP
The note with it: protein: recombinant; tags: N-terminal GST; dsDNA, one strand shown. An outline of the steps:
as §1

In assay [13] the target is T8, ETS2 (Homo sapiens, UniProt P15036 1-469).
T8 sequence: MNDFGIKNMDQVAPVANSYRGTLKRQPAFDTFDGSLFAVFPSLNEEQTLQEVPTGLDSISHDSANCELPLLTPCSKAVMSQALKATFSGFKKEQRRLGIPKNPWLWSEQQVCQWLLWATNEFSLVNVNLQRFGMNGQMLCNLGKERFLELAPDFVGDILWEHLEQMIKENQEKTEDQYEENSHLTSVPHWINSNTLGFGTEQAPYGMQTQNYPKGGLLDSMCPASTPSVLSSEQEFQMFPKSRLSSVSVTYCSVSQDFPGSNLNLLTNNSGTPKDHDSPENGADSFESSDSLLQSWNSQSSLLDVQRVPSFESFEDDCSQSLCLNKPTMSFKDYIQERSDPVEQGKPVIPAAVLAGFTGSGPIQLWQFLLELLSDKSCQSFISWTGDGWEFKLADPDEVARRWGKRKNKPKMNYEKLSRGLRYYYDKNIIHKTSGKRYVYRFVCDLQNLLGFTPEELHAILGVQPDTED
The note with it: protein: recombinant; tags: N-terminal GST; dsDNA, one strand shown. The method in brief:
as §1

In assay [14] the target is T9, SPDEF (Homo sapiens, UniProt O95238 1-335).
T9 sequence: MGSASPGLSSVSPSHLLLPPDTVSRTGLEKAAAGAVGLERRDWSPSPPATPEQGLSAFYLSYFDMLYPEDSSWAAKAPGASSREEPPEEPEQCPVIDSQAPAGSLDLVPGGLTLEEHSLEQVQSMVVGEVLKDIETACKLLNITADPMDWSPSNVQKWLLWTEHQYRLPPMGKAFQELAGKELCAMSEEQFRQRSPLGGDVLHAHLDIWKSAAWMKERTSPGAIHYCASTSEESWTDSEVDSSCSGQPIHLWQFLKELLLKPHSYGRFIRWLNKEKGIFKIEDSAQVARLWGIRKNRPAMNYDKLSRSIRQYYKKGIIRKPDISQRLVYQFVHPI
The note with it: protein: recombinant; tags: N-terminal GST; dsDNA, one strand shown. An outline of the steps: as §1

The target of assay [15] is T10, ETV7 (Homo sapiens, UniProt Q9Y603 1-341).
T10 sequence: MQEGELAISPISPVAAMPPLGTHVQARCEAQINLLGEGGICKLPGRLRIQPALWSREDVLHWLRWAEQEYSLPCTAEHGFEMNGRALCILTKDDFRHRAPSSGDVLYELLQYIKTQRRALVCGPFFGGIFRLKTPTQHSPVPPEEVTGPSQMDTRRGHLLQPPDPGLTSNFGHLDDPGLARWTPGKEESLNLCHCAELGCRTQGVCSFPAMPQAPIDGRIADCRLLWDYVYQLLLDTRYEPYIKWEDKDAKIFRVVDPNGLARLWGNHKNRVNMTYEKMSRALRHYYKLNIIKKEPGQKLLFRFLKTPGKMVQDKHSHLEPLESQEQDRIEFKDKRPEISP
The note with it: protein: recombinant; tags: N-terminal GST; dsDNA, one strand shown. An outline of the steps:
as §1

For assay [16], the target named is T11, ELF5 (Homo sapiens, UniProt Q9UKW6-2 1-255).
T11 sequence: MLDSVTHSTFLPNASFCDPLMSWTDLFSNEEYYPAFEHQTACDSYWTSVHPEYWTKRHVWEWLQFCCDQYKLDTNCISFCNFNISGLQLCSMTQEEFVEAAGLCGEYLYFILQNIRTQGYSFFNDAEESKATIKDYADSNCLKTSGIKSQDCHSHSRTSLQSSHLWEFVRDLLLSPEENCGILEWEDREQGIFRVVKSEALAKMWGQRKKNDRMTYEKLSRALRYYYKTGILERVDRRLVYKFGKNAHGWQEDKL
The note with it: protein: recombinant; tags: N-terminal GST; dsDNA, one strand shown. The method in brief: as §1

For assay [17], the target named is T12, ETV3 (Homo sapiens, UniProt P41162-2 1-143).
T12 sequence: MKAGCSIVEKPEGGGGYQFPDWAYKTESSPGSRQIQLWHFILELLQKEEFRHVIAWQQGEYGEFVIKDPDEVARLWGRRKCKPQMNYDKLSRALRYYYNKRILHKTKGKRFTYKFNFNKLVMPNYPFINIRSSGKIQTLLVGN
The note with it: protein: recombinant; tags: N-terminal GST; dsDNA, one strand shown. The method in brief: as §1

The target of assay [18] is ETV6 (Homo sapiens, UniProt P41212 1-452). The note with it: protein: recombinant; tags: N-terminal GST; dsDNA, one strand shown. An outline of the steps: as §1
Sequence of ETV6 (P41212 whole entry): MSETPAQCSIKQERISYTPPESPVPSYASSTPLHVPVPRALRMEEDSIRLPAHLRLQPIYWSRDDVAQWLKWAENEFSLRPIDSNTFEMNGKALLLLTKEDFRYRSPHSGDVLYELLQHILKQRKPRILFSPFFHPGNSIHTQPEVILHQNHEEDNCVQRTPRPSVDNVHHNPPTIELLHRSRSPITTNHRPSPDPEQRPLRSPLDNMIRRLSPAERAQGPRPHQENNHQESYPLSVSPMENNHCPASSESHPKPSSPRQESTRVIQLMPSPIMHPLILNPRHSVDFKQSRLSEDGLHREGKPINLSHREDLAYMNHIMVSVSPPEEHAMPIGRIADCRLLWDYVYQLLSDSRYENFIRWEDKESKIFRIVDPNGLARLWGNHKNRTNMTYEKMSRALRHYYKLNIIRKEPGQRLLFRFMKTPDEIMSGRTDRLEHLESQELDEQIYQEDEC

Sequence of ETV5 (P41161 whole entry): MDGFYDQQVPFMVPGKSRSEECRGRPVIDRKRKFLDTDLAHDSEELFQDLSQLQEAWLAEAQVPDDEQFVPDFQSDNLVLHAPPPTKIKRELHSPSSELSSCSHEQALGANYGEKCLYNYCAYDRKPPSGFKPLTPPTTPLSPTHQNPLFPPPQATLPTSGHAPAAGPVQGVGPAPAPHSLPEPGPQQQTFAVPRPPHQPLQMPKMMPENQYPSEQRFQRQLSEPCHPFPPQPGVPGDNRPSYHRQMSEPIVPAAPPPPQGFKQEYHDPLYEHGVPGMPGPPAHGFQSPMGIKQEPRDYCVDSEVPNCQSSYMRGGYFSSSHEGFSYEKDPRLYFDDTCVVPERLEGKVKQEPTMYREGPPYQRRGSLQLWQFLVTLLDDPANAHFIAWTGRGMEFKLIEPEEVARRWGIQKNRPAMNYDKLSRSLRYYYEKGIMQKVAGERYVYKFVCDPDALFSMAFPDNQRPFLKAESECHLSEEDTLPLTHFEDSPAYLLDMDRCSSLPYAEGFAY
Sequence of ETV1 (P50549 whole entry): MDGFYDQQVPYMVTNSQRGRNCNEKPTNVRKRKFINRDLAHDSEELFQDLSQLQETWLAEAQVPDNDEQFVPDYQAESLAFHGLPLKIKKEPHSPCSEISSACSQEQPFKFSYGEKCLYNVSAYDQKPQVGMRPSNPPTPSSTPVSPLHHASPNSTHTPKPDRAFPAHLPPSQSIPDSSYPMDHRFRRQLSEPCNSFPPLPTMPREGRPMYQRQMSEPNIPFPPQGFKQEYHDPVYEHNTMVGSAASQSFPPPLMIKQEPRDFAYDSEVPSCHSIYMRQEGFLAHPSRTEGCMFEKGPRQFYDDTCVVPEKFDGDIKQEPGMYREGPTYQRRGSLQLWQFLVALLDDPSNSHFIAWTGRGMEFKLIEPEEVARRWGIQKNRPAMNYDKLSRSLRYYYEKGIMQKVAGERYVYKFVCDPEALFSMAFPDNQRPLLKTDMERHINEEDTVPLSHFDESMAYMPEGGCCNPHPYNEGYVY

Take AGCTCC: the binding signal in assay [1] was 1.26 fold enrichment (6-mer frequency, TF over GST control); in assay [2], 1.29 fold enrichment (6-mer frequency, TF over GST control); in assay [3] it was 1.22 fold enrichment (6-mer frequency, TF over GST control); in assay [4] it was 1.26 fold enrichment (6-mer frequency, TF over GST control); in assay [5] it was 1.43 fold enrichment (6-mer frequency, TF over GST control); in [6] it was 1.16 fold enrichment (6-mer frequency, TF over GST control). In addition, the binding signal in [7] was 1.35 fold enrichment (6-mer frequency, TF over GST control); in [8], 1.33 fold enrichment (6-mer frequency, TF over GST control); in assay [9], 1.3 fold enrichment (6-mer frequency, TF over GST control); in assay [10] it was 1.29 fold enrichment (6-mer frequency, TF over GST control); in assay [11], 1.24 fold enrichment (6-mer frequency, TF over GST control); in assay [12], 1.25 fold enrichment (6-mer frequency, TF over GST control). For the same sequence, the binding signal is 1.33 fold enrichment (6-mer frequency, TF over GST control) in assay [13]; 1.4 fold enrichment (6-mer frequency, TF over GST control) in assay [14]; 1.17 fold enrichment (6-mer frequency, TF over GST control) in assay [15]; 1.2 fold enrichment (6-mer frequency, TF over GST control) in assay [16]; 1.22 fold enrichment (6-mer frequency, TF over GST control) in assay [17]; 1.32 fold enrichment (6-mer frequency, TF over GST control) in [18].

These data come from PMC7862700, “An all-to-all approach to the identification of sequence-specific readers for epigenetic DNA modifications on cytosine”.
